# BJeLR lethal: MLPCN primary cell-based screen for lethality selective to Ras in HRASV12 cells; BJeLR (HRASV12) viability, CellTiter-Glo ATP luminescence, 48 h; inhibition, % (concentration not given with the values); 300,000 compounds, 0.17% hits; AID 1554, 2009; in the data active means inhibition above about 50%
# CCHFV vOTU inh: CCHFV vOTU protease inhibitors, primary screen, biochemical, Pep-AMC substrate, fluorescence; inhibition, % at 11.5 µM; 370,000 compounds, 0.55% hits; in the data active means inhibition above about 30%; further: 0% = vehicle wells with enzyme and 100% = no enzyme wells
# MazF activator: activators of E. coli MazEF toxin-antitoxin RNase, primary screen, biochemical, fluorescence, uHTS; FAM/BHQ RNA-DNA oligo cleavage fluorescence, 5 h; activation, % at 20 µM; 350,000 compounds, 0.32% hits; AID 504720, 2011; in the data active means activation above about 50%
# Target sequence (P0AE70 whole entry, looked up): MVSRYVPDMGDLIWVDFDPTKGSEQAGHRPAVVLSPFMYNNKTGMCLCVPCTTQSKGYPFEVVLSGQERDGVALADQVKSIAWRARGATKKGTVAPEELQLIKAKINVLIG
# SARS 3CLpro inh: SARS-CoV 3CLpro protease inhibitors, primary screen, biochemical, quenched FRET. recombinant SARS-CoV 3CLpro, quenched FRET peptide cleavage. inhibition, % at 6 µM. 290,000 compounds, 0.14% hits; in the data active means inhibition above about 12%
# VHR inh abs: VHR1 phosphatase inhibitors, primary screen, biochemical, absorbance, uHTS. Dual specificity protein phosphatase 3 (Homo sapiens), P51452. recombinant VHR phosphatase, pNPP absorbance. inhibition, % at 13.3 µM. 290,000 compounds, 0.52% hits. AID 1654, 2009; in the data active means inhibition above about 50%
# Target sequence (P51452 whole entry, looked up): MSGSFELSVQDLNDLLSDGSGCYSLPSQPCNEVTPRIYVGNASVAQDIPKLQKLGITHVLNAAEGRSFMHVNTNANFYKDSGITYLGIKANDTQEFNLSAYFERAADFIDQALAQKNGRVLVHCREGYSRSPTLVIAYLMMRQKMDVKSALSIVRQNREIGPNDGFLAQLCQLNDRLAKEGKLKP
# Active calls of the source: *; x = no result given. Hits are enriched below; roughly 1.4% of the tested compounds scored in any of these assays.
SMILES,BJeLR lethal,CCHFV vOTU inh,MazF activator,SARS 3CLpro inh,VHR inh abs
CC1=NNC(=O)/C1=C\c1cn(-c2ccccc2)nc1-c1cccs1,56*,2,1,-2,-2
CCC1CCCCN1CCCNC(=O)C1CCCN(c2ncnc3c2nc2n3CCCCC2)C1 (stereo not drawn),-2,-4,10,-1,57*
O=C(CSc1nnc(SCc2ccc(Cl)cc2)s1)N/N=C/c1c[nH]c2ccccc12,-2,-14,64*,-3,x
O=C(Nc1ccccc1Sc1ccccc1)c1ccccc1,2,7,-8,3,12
O=C(CCCc1c[nH]c2ccccc12)NCC1COc2ccccc2O1 (stereo not drawn),-22,-12,7,2,52*
CC1CN(C(=O)c2cc3cc([N+](=O)[O-])ccc3oc2=O)CC(C)O1 (stereo not drawn),8,1,9,2,12
N#CC1=C(N)Oc2cc(N)ccc2C1c1cccc(Br)c1 (stereo not drawn),56*,-13,-20,3,18
CCOC(=O)N1CCN(c2c(-c3ccc(C(C)C)cc3)c(=O)c2=O)CC1,1,4,-5,3,20
CN(Cc1cn(Cc2ccccc2)nn1)S(=O)(=O)c1ccccc1Br,x,-1,x,x,x
COc1cccc(Cn2cc(COC(=O)NCCc3ccccc3)nn2)c1,x,-5,x,x,x
O=C(OC12CCCN(C1)/C(=C/c1cccnc1)C2)c1ccc(F)cc1 (stereo not drawn),x,-3,x,x,x
CCC(=O)Nc1nc2ccccc2n1CCN(C)C,4,7,-10,-3,57*
CCOc1ccc(CCN2C(=S)N([C@@H](Cc3ccc(O)cc3)CN3CCC[C@@H]3CN3C(=S)NC[C@@H]3Cc3ccccc3)C[C@@H]2Cc2ccccc2)cc1,x,14,x,x,x
CCCC(=O)Nc1ccc2c(c1)C(=O)N(C)[C@H]1CC[C@@H](CC(=O)OC)O[C@@H]1CO2,x,-7,x,x,x
COc1ccc(C[N+]2=C(N)NC3=C(C)Cn4c(=O)n(-c5ccccc5)c(=O)n4C3C2)c(OC)c1 (stereo not drawn),x,-2,x,x,x
CN1C(=O)Cc2cc(S(=O)(=O)N3CCN(c4cccc(C(F)(F)F)c4)CC3)ccc21,2,14,3,-3,52*
COc1ccc(CNC(=O)c2sc3nc(C)c(Cl)c(C)c3c2N)cc1,x,-7,x,x,x
Cc1ccccc1CS(=O)(=O)Cc1ccc(C(=O)N2CCC3(CC2)OCCO3)o1,-1,1,2,-6,51*
O=C1CC(N2CCN(c3ccccn3)CC2)C(=O)N1c1ccc(F)cc1 (stereo not drawn),-2,-13,-22,-2,11
COc1ccccc1NS(=O)(=O)c1cc(NC(=O)c2sccc2C)ccc1N1CCCC1,-2,-3,-1,3,53*
CC(=O)[C@@H]1[C@@H]2C(=O)N(C3CCCCC3)C(=O)[C@@H]2C2c3ccccc3C=CN21 (stereo partly drawn),0,x,x,4,24
O=C(Nc1cccc(Cl)c1)c1ccc2c(c1)SC1=NS(=O)(=O)CCN12,x,-2,136*,-1,21
C[C@H]1C2CC(OC(=O)NCc3ccccc3)C(C2)[C@H]2CCCCN21 (stereo partly drawn),x,2,x,x,x
Cc1ccc(C2NC(=O)Cc3ccccc32)cc1 (stereo not drawn),0,10,247*,0,14
CCCn1c2ccccc2c2cn[nH]c(=O)c21,-7,5,8,5,59*
SMILES,BJeLR lethal,CCHFV vOTU inh,MazF activator,SARS 3CLpro inh,VHR inh abs
O=C(O)c1ccc(Nc2nc(-c3cccnc3)cs2)cc1,-4,-2,4,-6,53*
COCCOC(=O)c1[nH]c2c(c1C)C(=O)CC(c1cccs1)C2 (stereo not drawn),40,-7,-24,-1,12
O=C(NCC1CCCO1)C1CCCN(S(=O)(=O)c2ccc(Cl)cc2)C1 (stereo not drawn),-12,5,4,-1,50*
COc1cc2c(cc1NC(=O)CSc1nnc(-c3cnccn3)n1-c1ccc(C)cc1)oc1ccccc12,x,6,x,x,x
Oc1ccc2ccccc2c1/C=N/Nc1nnc(-c2ncc[nH]2)c2ccccc12,28,-2,65*,-3,15
O=C(Nc1ccc(F)cc1)Nc1ccc(N2CCCC2)c(S(=O)(=O)Nc2ccccc2Cl)c1,-16,0,53*,11,6
CCC(C)(C)NC(=O)c1sccc1Oc1ccc(F)cc1[N+](=O)[O-],6,-3,7,-5,51*
C=CCN1[C@H](CO)[C@H](c2ccccc2)[C@@H]1C#N,x,-2,x,x,x
CCc1ccc(N(CC(=O)NCc2ccc3c(c2)OCO3)C(=O)c2csnn2)cc1,0,6,-8,-2,53*
COc1ccc(Cl)cc1NC(=O)CN(C)CC(=O)Nc1ccc(S(N)(=O)=O)cc1,-12,5,1,-3,53*
CCC1CCCCN1CCCNC(=O)C1CCCN(S(=O)(=O)N2CC(C)CC(C)C2)C1 (stereo not drawn),3,9,3,-4,54*
Cc1cccc(N(C)S(=O)(=O)c2ccc(-c3cnc(C4CC4)o3)cc2)c1,65*,18,-7,6,2
CC(=O)c1cc(-c2ccc3c(c2)OCO3)c(=O)n2c1CCC2,x,2,x,x,x
CSCCCNC(=O)C1CCN(S(=O)(=O)c2ccc3[nH]c(=O)oc3c2)CC1,x,-1,x,x,x
O=C(Nc1ccc(Br)cc1)OCCCN1CCC2(CCCCC2)C1=O,x,6,x,x,x
Cc1cccc(Nc2n[nH]c(=S)s2)c1C,0,-2,-6,1,22
Cc1ccc(S(=O)(=O)n2ccc(-c3ccc(OCc4c(F)cccc4Cl)cc3)n2)cc1,-4,-13,-2,-2,53*
CCN1C(=O)CC(N2CCN(c3ccc(C(=O)c4ccccc4)cc3)CC2)C1=O (stereo not drawn),-2,19,-7,0,57*
Cc1cc(=O)n(Cc2ccc(OC(C)C)cc2)c(=S)[nH]1,-8,-4,0,1,52*
C=CCNCc1ccc(OC)cc1OC,x,-3,x,x,x
Cc1nc2scc(-c3cccs3)c2c(=O)[nH]1,16,-1,1,3,55*
C=CC[C@H]1c2ccccc2[C@H]2N3N=Cc4ccccc4[C@H]3[C@H](CCc3ccccc3)C(=O)N2N1C(=O)c1ccccc1,x,10,x,x,x
O=C(Nc1cccc2ncccc12)c1ccc(F)cc1,10,2,3,-1,-5
O=C(Nc1ccccc1)C1Cc2c(-c3ccccc3Oc3ccccc3)ccnc2O1 (stereo not drawn),x,3,x,x,x
